We go through five compounds from PubChem BioAssay.

Assay [1] is described as follows: inhibitors of TNFa-induced NFkB p65 translocation, primary screen, imaging, HUVEC, MLSMR starter and 10KST1 sets (AID 438;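 active means inhibition above 20% together with a positive visual image hit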;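 further: compound added about 3h40 before a 20 min TNFalpha stimulation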;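 on inhibition: signal is the nuclear over cytoplasmic p65 intensity ratio per well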). The conditions noted are these: HUVEC TNFa-induced p65 nuclear translocation; cell count: measured here: nuclei count (cytotoxicity indicator), at 2.08 µM; inhibition: at 2 µM, stronger effect = higher value, 0% TNFa-plus-vehicle, 100% no-TNFa wells.
Assay [2] can be described thus: reduction of polyQ htt aggregates in cells – imaging, exon1htt(103Q)mCFP cells, high-content imaging, primary screen (AID 483;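 active means visual image review flags a hit and inhibition of aggregation exceeds 20%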;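 further: compound exposure lasted 3 days before fixation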;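 on nuclei count: percent of the per-plate median nuclei count of sample wells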). The conditions noted are these: exon1htt(103Q)mCFP cell line, aggregate imaging, at 2 µM; inhibition of aggregation: stronger effect = higher value; nuclei count: measured here: cell count, toxicity.
Assay [3] can be described thus: endothelial E-selectin expression blockers – imaging, HUVEC, immunofluorescence, MLSMR starter and 10KST1 sets, primary screen (AID 487;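 active means visually confirmed hit in the image check and inhibition above 20%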;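 on inhibition: signal is fraction of cell area covered by stained E-selectin grains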;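 on nuclei count: 100% = median nuclei count of all wells on the same plate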). The conditions noted are these: HUVEC TNFalpha-induced E-selectin immunofluorescence imaging, at 2 µM; inhibition: stronger effect = higher value; nuclei count: measured here: cell number, toxicity.
Assay [4] in a line: Primary imaging screen for DUSP6 inhibitors that restore phospho-Erk in transfected HeLa cells, chemical complementation (AID 609;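 active means compounds giving at least 50% inhibition in the cell-based MKP-3 phosphatase rescue imaging test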;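 on inhibition: phospho-Erk level distribution per well compared with pooled transfected vehicle control wells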). Particulars: HeLa MKP-3 transfected, phospho-Erk imaging KS statistic, at 10 µM, cells stimulated with TPA for 15 min.
The target of assay [5] is Dual specificity protein phosphatase 6 (Homo sapiens) (UniProt Q16828). Described as above. The conditions noted are these: HeLa MKP-3 transfected, phospho-Erk imaging KS statistic; at 10 µM; stronger effect = higher value; cells stimulated with TPA for 15 min.
The target in assay [6] is Voltage-gated potassium channel subunit beta-2 (Rattus norvegicus) (UniProt P62483). In words: inhibitors of rat Kvbeta2 reductase activity – biochemical, NADPH fluorescence, primary screen (AID 622;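 active means fluorescence slope higher than the sample average by over 3 SD, cut at about -0.22 in these data, passing the limit was not always enough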;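 further: slope of raw intensity against log time taken from 70 to 1610 s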). The conditions noted are these: recombinant KvBeta, 4-cyanobenzaldehyde reduction, at 10 µM, stronger effect = higher value.
Assay [7] has the same target. In words: enhancers of rat Kvbeta2 NADPH turnover – biochemical, NADPH fluorescence, primary screen (AID 623;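 active means NADPH fluorescence slope more negative than the mean of all samples by about 3 SD, 99.7% confidence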;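 further: fluorescence intensity change per second fitted from 20 to 320 s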). The conditions noted are these: Recombinant KvBeta, NADPH fluorescence decrease slope, 10 min; at 10 µM; stronger effect = lower value.
For assay [8], the target named is Alpha-2C adrenergic receptor (Homo sapiens) (UniProt P18825). As to the kind of experiment: compounds altering alpha2C-coupled GIRK flux – cell-based, HEK293 alpha2C/GIRK1/2, thallium flux, primary screen (AID 624;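 active means fluorescence slope after compound addition differing from the mean of all screened samples at 99.7% confidence, in either direction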;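 further: slope of fluorescence ratio to pre-addition baseline per second over 15 to 24 s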). Particulars: thallium flux BTC fluorescence, at 10 µM, actives lie on both sides.
For assay [9], the target named is Muscarinic acetylcholine receptor M4 (Homo sapiens) (UniProt P08173). In words: M4-linked GIRK flux change, two-sided – cell-based, HEK293 M4/GIRK, thallium flux, BTC-AM, M4 allosteric agonist project, primary screen (AID 625;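 active means fluorescence slope after compound addition differing from the mean of all tested samples at 99.7% confidence, mostly higher but some lower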;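 further: thallium influx through GIRK channels coupled to M4 in HEK293 cells with BTC-AM dye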). The conditions noted are these: at 10 µM, actives lie on both sides.
A short description of assay [10]: inhibitors of larval lipid processing in zebrafish, primary screen, whole organism, PED6 fluorescence, gall bladder and intestine (AID 686;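 active means a full or partial loss of lipid-probe fluorescence in the fish gall bladder, intestine or both, judged by eye; inactive means no fluorescence loss, or compound toxic to the fish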;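 further: larvae 5 to 7 days old with five fish per well; signal comes from phospholipase A2 cleavage of quenched PED6 carried via bile; overnight exposure to compound and PED6 before scoring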). The conditions noted are these: Zebrafish larvae PED6 lipid processing, fluorescence scoring; screened at 20 µM (by protocol).
Assay [11] is described as follows: loss of swimming-algae plug formation – whole organism, Chlamydomonas reinhardtii, WT vs cilia-less mutant, absorbance, 96-well, primary screen (AID 463189;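 active means inhibition at or above 50% relative to wild type and mutant plate controls; inactive means inhibition below 50%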;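 further: 0% = wild type cc124 cells in DMSO and 100% = ciliumless bld1 mutant cells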). Particulars: Chlamydomonas reinhardtii gravitaxis, OD600 absorbance, 2 days; at 10 µM; stronger effect = higher value.
Assay [12] in a line: blockers of RIG-like receptor reporter activation – cell-based, Sendai virus stimulus, luciferase, 10K MLSCN set, TLR/RLR signaling modifier project, primary screen (AID 602276;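 active means inhibition at or above 50% at 10 µM; inactive means inhibition below 50%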;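 further: firefly luciferase from ISG56 promoter only with Renilla not read in this screen; 0% = Sendai virus plus DMSO and 100% = medium plus DMSO without virus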). The conditions noted are these: HEK293 RL24 IRF3 luciferase reporter, at 10 µM, stronger effect = higher value. On the technique in general: Reporter assays use an easily measured gene product as a stand-in for the process of interest.

Assay [13] is described as follows: TLR3 IRF3 reporter activation blockers – cell-based, poly I:C stimulus, luciferase, 10K MLSCN set, primary screen (AID 602277). The conditions noted are these: HEK293-TLR3 RL24 IRF3 luciferase reporter, at 10 µM, stronger effect = higher value.
Where [14] appears, read: measured here: cell density z-score.
Where [15] appears, read: measured here: nuclear c-Myc green intensity z-score.
[16] abbreviates: measured here: nuclear pErk red intensity z-score, stronger effect = higher value.

Active and inactive are the calls of the source.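 How the source made its calls, unless noted: active means inhibition of the reporter signal at or above 50%; inactive means inhibition below 50%.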

Voltage-gated potassium channel subunit beta-2 (Rattus norvegicus), sequence (P62483 whole entry, looked up): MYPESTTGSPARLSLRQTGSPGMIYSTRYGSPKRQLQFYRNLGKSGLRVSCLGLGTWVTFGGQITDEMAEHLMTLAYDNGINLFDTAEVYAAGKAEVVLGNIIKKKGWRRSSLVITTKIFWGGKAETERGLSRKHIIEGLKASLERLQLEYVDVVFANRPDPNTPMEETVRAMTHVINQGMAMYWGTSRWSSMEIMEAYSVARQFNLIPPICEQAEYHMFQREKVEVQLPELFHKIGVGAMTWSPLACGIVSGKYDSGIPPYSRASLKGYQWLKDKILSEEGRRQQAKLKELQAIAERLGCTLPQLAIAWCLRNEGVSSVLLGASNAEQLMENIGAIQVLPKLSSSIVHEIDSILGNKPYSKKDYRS
Muscarinic acetylcholine receptor M4 (Homo sapiens), sequence (P08173 whole entry, looked up): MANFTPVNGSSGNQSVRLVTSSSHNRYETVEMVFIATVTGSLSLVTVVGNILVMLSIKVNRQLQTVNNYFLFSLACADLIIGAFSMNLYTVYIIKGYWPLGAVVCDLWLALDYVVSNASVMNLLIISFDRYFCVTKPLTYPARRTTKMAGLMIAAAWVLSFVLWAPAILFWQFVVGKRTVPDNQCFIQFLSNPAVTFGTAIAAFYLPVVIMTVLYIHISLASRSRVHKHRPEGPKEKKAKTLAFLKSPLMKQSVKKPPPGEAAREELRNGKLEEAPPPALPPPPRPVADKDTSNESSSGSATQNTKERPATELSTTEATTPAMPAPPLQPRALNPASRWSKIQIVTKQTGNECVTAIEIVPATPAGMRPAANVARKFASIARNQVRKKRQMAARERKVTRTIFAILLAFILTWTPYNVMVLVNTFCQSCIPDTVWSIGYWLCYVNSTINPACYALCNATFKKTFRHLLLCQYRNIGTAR
Alpha-2C adrenergic receptor (Homo sapiens), sequence (P18825 whole entry, looked up): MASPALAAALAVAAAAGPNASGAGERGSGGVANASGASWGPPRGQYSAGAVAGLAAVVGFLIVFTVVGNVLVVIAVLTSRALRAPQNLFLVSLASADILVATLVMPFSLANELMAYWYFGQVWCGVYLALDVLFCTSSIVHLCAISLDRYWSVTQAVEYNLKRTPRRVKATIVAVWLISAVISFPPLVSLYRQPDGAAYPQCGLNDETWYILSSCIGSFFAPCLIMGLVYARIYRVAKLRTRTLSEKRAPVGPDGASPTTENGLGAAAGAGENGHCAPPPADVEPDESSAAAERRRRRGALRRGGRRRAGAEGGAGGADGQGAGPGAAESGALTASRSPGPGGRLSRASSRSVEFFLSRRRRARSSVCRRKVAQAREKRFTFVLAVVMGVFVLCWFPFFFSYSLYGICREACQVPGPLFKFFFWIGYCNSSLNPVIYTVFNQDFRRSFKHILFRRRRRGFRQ
Dual specificity protein phosphatase 6 (Homo sapiens), sequence (Q16828 whole entry, looked up): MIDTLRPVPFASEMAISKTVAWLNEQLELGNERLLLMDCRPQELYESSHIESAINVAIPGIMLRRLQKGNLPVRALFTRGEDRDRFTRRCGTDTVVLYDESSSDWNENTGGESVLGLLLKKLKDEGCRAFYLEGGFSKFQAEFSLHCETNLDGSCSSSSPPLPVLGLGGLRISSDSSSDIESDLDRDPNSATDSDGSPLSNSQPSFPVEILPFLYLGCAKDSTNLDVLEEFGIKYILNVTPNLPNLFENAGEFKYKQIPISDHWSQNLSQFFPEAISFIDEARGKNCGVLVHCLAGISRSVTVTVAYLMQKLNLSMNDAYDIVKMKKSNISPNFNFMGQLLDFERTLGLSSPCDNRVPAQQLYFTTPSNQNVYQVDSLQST

Consider `CC(NC(=O)Nc1nccs1)(C(F)(F)F)C(F)(F)F`, for which the cell count in assay [1] is 649. Besides, the inhibition (in general, the drop in the measured response relative to a control, in per cent) in assay [1] was -2.2% (inactive); in assay [3], -11.3% (inactive); in assay [5], -0.233% (inactive); in assay [11], -9.58% (inactive); in [12], 1.15% (inactive); in [13], 56.3% (active). The inhibition of aggregation in assay [2] was 0.8% (inactive). Also, the nuclei count in assay [2] came to 108%; in [3], 107%. The z-score in assay [4] (setting [14]) is -0.519; in assay [4] (setting [15]), -0.302; in assay [4] (setting [16]), -0.913. Also, the results for the fluorescence slope in assay [6] and in [9] were -0.47 (inactive) and 0.00776 (inactive), respectively. In [7], the NADPH fluorescence slope was -3.5e-05 (inactive). In [8], the slope was 0.00627 (inactive). Moreover, the compound was classed as inactive in assay [10].

`O=C(CCCN1C(=O)c2ccccc2C1=O)N1CCC(c2ccccc2)C1` (stereo not drawn): in [1], the cell count worked out at 452. The inhibition in assay [1] is -8.4% (inactive); in assay [3], -109% (inactive); in assay [5], -3.5% (inactive); in [11], 10.2% (inactive); in [12], 10.8% (inactive); in assay [13], -11.3% (inactive). The inhibition of aggregation in assay [2] is -32.2% (inactive). Also, the nuclei count in assay [2] amounted to 61.9%; in assay [3], 123%. The z-score in assay [4] (setting [14]) is 1.18; in assay [4] (setting [15]), -1.65; in [4] (setting [16]), 0.457. Also, in [6], the fluorescence slope was -0.453 (inactive). Besides, the NADPH fluorescence slope in assay [7] is -7.2e-05 (inactive). The slope in assay [8] was 0.00674 (inactive).

Regarding `C=CCNc1nnc(SC2CC(=O)N(c3ccc(OC)cc3)C2=O)s1` (stereo not drawn), in [1], the cell count was determined as 474. In addition, the inhibition is -3.2% (inactive) in assay [1]; -46.1% (inactive) in [3]; 5.95% (inactive) in assay [5]; 34% (inactive) in assay [11]; 12.1% (inactive) in assay [12]; -1.97% (inactive) in assay [13]. In addition, the inhibition of aggregation in assay [2] is -17.3% (inactive). Besides, the nuclei count in assay [2] worked out at 121%; in assay [3] it was 151%. In addition, the z-score in assay [4] (setting [14]) is -0.38; in assay [4] (setting [15]) it was -0.537; in assay [4] (setting [16]), 0.655. Also, the fluorescence slope in assay [6] is -0.391 (inactive); in assay [9], 0.00596 (inactive). Also, in assay [7], the NADPH fluorescence slope is -3.8e-05 (inactive). The slope in assay [8] was 0.00566 (inactive). Besides, the outcome in [10] was inactive.

Regarding `COc1cc2[nH]c3c(=O)n(CCN(C(C)C)C(C)C)cnc3c2cc1OC`, the cell count in [1] is 531. The inhibition is -5.6% (inactive) in assay [1]; -26.1% (inactive) in [3]; 3.97% (inactive) in assay [5]; 5.81% (inactive) in assay [11]; 10.1% (inactive) in assay [12]; 33.2% (inactive) in [13]. Further, the inhibition of aggregation in assay [2] is -4% (inactive). Also, the values for the nuclei count in assay [2] and in assay [3] were 102% and 150%, respectively. The figures for the z-score in assay [4] (setting [14]), in assay [4] (setting [15]) and in assay [4] (setting [16]) were 0.411, -1.49 and 0.261, respectively. Moreover, the fluorescence slope in assay [6] was -0.317 (inactive); in assay [9], 0.00609 (inactive). For the same compound, the NADPH fluorescence slope in assay [7] was -1.9e-05 (inactive). In assay [8], the slope was 0.00406 (inactive). In addition, the call in assay [10] was inactive.

Regarding `CCOC(=O)c1ccc(N2C(=O)CC(Sc3nnc(C)s3)C2=O)cc1` (stereo not drawn), the cell count in [1] stood at 627. For the same compound, the inhibition in assay [1] is -1.6% (inactive); in [3], -62.1% (inactive); in assay [5], -5.81% (inactive); in assay [11], 30.9% (inactive); in assay [12] it was 1.68% (inactive); in assay [13] it was 7% (inactive). Besides, the inhibition of aggregation in assay [2] is -10.1% (inactive). For the same compound, the figures for the nuclei count in assay [2] and in [3] were 98% and 104%, respectively. The results for the z-score in [4] (setting [14]), in [4] (setting [15]) and in assay [4] (setting [16]) were 0.196, -1.44 and -0.8, respectively. Further, the fluorescence slope is -0.471 (inactive) in [6] and 0.00572 (inactive) in [9]. For the same compound, the NADPH fluorescence slope in assay [7] is -1.4e-05 (inactive). Besides, in [8], the slope is 0.0059 (inactive). The compound was called inactive in [10].
